# Measurements published in PMC7862700, “An all-to-all approach to the identification of sequence-specific readers for epigenetic DNA modifications on cytosine”.
# How the values were obtained:
# Assay in all cases: DAPPL (digital affinity profiling via proximity ligation, sequencing); 10 mM Tris-HCl pH 7.5, 50 mM NaCl, 1 mM DTT, 4% glycerol, room temperature, 30 min; GST-TFs on glutathione beads, 16-mer random dsDNA library, 0.1% formaldehyde crosslink after washing; high values mean tight binding
# Conditions in all cases: protein: recombinant; tags: N-terminal GST; dsDNA, one strand shown
# FLI1 = biological target: T1, FLI1 (Homo sapiens, UniProt Q01543 1-452)
# T1 sequence: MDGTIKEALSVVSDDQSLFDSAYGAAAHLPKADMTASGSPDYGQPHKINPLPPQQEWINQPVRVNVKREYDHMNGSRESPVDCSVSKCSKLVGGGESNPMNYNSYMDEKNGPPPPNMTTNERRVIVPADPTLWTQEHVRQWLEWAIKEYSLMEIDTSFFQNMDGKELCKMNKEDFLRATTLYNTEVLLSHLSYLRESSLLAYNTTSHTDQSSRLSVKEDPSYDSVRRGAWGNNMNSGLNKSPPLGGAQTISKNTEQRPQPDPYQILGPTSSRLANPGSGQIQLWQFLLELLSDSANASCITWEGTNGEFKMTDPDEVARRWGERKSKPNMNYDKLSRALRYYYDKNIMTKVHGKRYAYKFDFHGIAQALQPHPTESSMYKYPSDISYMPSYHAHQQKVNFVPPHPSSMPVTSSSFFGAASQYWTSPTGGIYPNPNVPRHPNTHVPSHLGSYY
# Outline: (§1)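 Yeast served to express human transcription factors as GST fusions, which were then captured on glutathione beads and labelled with DNA barcodes. Pooled with a tag-only sample, they were incubated with 200 nmole of a 16-mer random double-stranded DNA library for 30 min at room temperature in Tris/NaCl/DTT/glycerol buffer, washed, crosslinked with 0.1% formaldehyde, ligated by proximity, amplified by PCR and sequenced. Dividing each hexamer's read frequency for a factor by its frequency for the tag-only sample gives the binding signal.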
# ELK1 = biological target: T2, ELK1 (Homo sapiens, UniProt P19419 1-428)
# T2 sequence: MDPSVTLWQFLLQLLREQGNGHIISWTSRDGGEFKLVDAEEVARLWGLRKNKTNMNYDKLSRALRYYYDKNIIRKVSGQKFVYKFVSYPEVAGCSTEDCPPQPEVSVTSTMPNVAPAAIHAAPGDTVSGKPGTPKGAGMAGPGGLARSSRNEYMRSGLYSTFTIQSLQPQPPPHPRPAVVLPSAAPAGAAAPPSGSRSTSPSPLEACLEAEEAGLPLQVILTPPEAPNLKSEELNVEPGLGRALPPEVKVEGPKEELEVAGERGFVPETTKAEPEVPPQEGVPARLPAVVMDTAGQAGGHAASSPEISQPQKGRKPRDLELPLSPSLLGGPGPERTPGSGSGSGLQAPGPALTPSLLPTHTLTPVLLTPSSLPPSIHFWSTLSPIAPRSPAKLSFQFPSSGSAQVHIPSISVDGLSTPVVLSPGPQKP
# Outline: as §1
# GABPA = biological target: T3, GABPA (Homo sapiens, UniProt Q06546 1-454)
# T3 sequence: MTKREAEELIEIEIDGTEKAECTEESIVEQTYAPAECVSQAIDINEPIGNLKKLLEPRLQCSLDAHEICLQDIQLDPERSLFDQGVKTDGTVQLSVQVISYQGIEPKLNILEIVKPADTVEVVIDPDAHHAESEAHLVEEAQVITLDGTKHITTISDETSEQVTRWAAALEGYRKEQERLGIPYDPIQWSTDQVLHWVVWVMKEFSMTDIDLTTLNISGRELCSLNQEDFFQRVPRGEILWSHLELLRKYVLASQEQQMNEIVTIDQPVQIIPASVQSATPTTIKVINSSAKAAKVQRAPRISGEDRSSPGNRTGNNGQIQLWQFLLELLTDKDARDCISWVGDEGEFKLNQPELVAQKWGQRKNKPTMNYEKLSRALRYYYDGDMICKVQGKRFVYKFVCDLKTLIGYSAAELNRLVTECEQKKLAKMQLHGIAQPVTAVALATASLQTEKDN
# Outline: as §1
# ERG = biological target: T4, ERG (Homo sapiens, UniProt P11308 1-479)
# T4 sequence: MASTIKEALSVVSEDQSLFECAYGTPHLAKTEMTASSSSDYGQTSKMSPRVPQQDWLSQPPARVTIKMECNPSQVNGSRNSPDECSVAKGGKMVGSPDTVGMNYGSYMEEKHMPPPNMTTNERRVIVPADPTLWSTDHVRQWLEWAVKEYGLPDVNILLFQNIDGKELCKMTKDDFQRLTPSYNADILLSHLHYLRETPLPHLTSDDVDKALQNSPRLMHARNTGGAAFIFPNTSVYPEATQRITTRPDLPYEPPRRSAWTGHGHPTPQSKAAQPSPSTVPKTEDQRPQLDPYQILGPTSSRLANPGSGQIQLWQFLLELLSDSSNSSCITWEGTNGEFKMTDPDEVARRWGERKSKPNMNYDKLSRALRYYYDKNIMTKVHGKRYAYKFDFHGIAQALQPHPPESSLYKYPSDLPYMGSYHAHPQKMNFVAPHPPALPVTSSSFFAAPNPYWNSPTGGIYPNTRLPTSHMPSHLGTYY
# Outline: as §1
# ELF1 = ELF1 (Homo sapiens, UniProt P32519 1-619)
# Outline: as §1
# EHF = biological target: T5, EHF (Homo sapiens, UniProt Q9NZC4 1-300)
# T5 sequence: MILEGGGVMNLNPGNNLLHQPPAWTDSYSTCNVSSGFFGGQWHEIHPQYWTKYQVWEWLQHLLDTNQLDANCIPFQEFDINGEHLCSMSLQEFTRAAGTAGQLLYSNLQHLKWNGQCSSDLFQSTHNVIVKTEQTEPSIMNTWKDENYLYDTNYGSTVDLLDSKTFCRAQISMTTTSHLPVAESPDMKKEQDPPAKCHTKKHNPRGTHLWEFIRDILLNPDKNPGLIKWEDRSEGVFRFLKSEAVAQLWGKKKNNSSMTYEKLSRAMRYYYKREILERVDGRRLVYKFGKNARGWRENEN
# Outline: as §1
# SPI1 = SPI1 (Homo sapiens, UniProt P17947 1-270)
# Outline: as §1
# SPIB = SPIB (Homo sapiens, UniProt Q01892 1-262)
# Outline: as §1
# ELK3 = biological target: T6, ELK3 (Homo sapiens, UniProt P41970 1-407)
# T6 sequence: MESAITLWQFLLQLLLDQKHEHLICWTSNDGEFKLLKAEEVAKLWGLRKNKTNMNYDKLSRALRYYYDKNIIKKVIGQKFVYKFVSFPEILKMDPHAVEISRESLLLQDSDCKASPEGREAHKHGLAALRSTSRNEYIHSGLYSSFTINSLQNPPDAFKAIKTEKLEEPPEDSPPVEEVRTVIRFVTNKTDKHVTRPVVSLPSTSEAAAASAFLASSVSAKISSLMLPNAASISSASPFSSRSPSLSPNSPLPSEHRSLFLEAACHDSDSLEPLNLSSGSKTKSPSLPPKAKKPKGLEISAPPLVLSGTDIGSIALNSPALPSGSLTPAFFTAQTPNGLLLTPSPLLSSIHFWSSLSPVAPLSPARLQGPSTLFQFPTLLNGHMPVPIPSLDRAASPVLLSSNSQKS
# Outline: as §1
# FEV = biological target: T7, FEV (Homo sapiens, UniProt Q99581 1-238)
# T7 sequence: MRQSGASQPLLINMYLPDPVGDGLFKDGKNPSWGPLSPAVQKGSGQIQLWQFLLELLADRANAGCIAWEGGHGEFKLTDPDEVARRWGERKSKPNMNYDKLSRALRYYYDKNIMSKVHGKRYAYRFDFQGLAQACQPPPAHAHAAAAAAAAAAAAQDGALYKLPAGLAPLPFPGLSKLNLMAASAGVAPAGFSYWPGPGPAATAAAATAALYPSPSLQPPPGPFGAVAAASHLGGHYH
# Outline: as §1
# ETV5 = ETV5 (Homo sapiens, UniProt P41161 1-510)
# Outline: as §1
# SPIC = biological target: T8, SPIC (Homo sapiens, UniProt Q8N5J4 1-248)
# T8 sequence: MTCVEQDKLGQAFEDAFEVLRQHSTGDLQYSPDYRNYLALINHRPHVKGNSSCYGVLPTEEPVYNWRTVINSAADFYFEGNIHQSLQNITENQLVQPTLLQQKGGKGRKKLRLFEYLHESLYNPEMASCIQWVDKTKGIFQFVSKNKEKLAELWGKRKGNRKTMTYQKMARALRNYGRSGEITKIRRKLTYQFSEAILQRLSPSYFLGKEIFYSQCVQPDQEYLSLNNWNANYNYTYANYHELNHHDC
# Outline: as §1
# ELF4 = ELF4 (Homo sapiens, UniProt Q99607 1-663)
# Outline: as §1
# ELK4 = biological target: T9, ELK4 (Homo sapiens, UniProt P28324-2 1-405)
# T9 sequence: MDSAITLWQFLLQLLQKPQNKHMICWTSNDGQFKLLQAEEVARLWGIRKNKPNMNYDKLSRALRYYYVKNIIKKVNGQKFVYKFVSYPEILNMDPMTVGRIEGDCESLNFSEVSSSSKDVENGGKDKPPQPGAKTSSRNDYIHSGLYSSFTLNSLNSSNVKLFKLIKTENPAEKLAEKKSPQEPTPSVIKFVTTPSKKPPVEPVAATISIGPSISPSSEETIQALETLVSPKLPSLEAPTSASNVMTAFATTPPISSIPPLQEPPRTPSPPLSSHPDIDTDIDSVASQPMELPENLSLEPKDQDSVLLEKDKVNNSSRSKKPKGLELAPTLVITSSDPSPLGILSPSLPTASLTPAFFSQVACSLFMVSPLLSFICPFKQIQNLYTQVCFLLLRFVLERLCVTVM
# Outline: as §1
# ETV2 = biological target: T10, ETV2 (Homo sapiens, UniProt O00321 1-342)
# T10 sequence: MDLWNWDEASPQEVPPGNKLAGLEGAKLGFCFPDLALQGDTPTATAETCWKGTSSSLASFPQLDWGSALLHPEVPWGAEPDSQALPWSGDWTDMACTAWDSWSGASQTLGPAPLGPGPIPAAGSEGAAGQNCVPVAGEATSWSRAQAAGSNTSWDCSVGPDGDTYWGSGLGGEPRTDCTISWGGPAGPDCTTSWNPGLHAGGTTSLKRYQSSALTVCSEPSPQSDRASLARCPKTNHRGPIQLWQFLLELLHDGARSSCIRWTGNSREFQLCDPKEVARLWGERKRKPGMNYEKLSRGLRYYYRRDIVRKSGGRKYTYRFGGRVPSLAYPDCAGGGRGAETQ
# Outline: as §1
# ELF3 = biological target: T11, ELF3 (Homo sapiens, UniProt P78545 1-371)
# T11 sequence: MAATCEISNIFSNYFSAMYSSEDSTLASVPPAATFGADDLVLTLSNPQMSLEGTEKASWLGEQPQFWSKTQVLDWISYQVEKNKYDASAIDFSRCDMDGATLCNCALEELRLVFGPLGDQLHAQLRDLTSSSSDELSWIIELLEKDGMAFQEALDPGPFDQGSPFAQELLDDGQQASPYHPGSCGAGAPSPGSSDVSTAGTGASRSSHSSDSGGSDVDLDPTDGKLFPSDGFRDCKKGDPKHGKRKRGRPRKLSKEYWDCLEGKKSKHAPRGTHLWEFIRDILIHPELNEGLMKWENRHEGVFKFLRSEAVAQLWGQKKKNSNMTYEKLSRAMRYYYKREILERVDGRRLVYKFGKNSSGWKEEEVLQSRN
# Outline: as §1
# ETV1 = ETV1 (Homo sapiens, UniProt P50549 1-477)
# Outline: as §1
# ELF4, sequence (Q99607 whole entry): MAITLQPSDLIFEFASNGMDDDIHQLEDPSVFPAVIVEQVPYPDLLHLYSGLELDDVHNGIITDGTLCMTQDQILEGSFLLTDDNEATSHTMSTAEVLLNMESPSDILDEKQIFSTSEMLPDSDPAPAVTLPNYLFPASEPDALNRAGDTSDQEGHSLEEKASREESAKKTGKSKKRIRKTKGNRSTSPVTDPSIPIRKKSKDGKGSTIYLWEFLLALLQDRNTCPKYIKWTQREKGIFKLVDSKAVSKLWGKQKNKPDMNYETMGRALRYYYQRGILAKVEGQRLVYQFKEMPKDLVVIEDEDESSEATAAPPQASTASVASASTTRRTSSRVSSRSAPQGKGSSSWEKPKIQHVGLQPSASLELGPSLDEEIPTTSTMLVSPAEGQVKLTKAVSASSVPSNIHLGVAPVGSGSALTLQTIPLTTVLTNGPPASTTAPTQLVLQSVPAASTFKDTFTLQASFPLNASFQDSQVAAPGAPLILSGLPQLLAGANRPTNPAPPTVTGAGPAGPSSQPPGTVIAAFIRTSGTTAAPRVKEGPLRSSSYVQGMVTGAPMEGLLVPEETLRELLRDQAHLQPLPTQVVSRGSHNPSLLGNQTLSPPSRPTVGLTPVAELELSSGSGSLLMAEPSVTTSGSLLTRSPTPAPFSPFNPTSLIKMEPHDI
# SPIB, sequence (Q01892 whole entry): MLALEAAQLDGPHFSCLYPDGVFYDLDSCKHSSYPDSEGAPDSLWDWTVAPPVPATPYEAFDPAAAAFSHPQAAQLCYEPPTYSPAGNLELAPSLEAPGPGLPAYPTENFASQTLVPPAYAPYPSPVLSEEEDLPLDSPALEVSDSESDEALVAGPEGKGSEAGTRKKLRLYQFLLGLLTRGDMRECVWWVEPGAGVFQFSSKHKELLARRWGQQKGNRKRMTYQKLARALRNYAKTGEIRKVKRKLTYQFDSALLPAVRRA
# ETV1, sequence (P50549 whole entry): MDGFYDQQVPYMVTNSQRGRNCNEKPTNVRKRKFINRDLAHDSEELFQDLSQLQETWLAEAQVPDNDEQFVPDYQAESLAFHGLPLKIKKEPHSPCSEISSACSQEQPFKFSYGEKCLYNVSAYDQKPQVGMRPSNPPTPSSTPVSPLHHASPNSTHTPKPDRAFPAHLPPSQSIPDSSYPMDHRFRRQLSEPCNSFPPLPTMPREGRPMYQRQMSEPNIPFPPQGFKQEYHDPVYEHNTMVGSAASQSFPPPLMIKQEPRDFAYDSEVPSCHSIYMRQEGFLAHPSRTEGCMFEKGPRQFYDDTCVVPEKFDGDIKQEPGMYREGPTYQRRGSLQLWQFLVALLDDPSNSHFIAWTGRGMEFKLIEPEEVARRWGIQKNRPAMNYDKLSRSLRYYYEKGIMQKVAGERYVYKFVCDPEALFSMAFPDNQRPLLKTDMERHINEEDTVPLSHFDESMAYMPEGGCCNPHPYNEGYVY
# ELF1, sequence (P32519 whole entry): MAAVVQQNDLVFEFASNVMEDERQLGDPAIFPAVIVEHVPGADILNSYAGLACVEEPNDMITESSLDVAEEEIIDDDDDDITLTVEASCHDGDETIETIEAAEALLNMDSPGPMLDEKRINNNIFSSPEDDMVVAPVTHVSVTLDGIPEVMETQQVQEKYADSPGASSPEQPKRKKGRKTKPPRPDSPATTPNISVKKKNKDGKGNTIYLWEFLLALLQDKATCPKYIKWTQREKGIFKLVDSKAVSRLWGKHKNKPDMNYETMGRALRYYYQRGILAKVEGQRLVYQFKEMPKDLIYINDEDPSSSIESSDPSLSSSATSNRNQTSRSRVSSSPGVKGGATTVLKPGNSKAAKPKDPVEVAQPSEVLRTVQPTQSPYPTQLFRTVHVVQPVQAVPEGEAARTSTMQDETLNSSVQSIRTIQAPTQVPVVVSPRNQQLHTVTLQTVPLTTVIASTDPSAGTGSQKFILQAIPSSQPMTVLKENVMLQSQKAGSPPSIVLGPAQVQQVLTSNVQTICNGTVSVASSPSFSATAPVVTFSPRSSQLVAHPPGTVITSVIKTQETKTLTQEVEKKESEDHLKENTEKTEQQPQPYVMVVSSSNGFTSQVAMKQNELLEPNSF
# ETV5, sequence (P41161 whole entry): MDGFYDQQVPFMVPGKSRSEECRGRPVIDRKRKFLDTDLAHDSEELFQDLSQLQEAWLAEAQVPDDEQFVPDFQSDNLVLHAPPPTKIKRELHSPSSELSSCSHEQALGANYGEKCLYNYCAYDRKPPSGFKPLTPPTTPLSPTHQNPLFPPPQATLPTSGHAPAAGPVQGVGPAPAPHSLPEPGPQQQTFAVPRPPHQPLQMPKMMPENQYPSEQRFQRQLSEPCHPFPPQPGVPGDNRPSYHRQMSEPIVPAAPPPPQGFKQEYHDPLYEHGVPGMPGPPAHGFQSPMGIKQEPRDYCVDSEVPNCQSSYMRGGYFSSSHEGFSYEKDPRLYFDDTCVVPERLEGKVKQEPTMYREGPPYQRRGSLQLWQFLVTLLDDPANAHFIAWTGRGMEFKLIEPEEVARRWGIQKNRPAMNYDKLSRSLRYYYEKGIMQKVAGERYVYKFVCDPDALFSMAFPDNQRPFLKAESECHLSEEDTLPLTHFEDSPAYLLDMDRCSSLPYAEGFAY
Sequence,binding signal (FLI1),binding signal (ELK1),binding signal (GABPA),binding signal (ERG),binding signal (ELF1),binding signal (EHF),binding signal (SPI1),binding signal (SPIB),binding signal (ELK3),binding signal (FEV),binding signal (ETV5),binding signal (SPIC),binding signal (ELF4),binding signal (ELK4),binding signal (ETV2),binding signal (ELF3),binding signal (ETV1)
CCAACA,"1.06 fold enrichment (6-mer frequency, TF over GST control)","1.11 fold enrichment (6-mer frequency, TF over GST control)","1.09 fold enrichment (6-mer frequency, TF over GST control)","1 fold enrichment (6-mer frequency, TF over GST control)","1.04 fold enrichment (6-mer frequency, TF over GST control)","1.12 fold enrichment (6-mer frequency, TF over GST control)","1.01 fold enrichment (6-mer frequency, TF over GST control)","1.01 fold enrichment (6-mer frequency, TF over GST control)","1.03 fold enrichment (6-mer frequency, TF over GST control)","1.05 fold enrichment (6-mer frequency, TF over GST control)","1.05 fold enrichment (6-mer frequency, TF over GST control)","1.01 fold enrichment (6-mer frequency, TF over GST control)","1.13 fold enrichment (6-mer frequency, TF over GST control)","1.08 fold enrichment (6-mer frequency, TF over GST control)","1.02 fold enrichment (6-mer frequency, TF over GST control)","1.06 fold enrichment (6-mer frequency, TF over GST control)","1.04 fold enrichment (6-mer frequency, TF over GST control)"
GTACCT,"1.36 fold enrichment (6-mer frequency, TF over GST control)","1.16 fold enrichment (6-mer frequency, TF over GST control)","1.26 fold enrichment (6-mer frequency, TF over GST control)","1.16 fold enrichment (6-mer frequency, TF over GST control)","1.22 fold enrichment (6-mer frequency, TF over GST control)","1.29 fold enrichment (6-mer frequency, TF over GST control)","1.12 fold enrichment (6-mer frequency, TF over GST control)","1.18 fold enrichment (6-mer frequency, TF over GST control)","1.1 fold enrichment (6-mer frequency, TF over GST control)","1.14 fold enrichment (6-mer frequency, TF over GST control)","1.26 fold enrichment (6-mer frequency, TF over GST control)","1.44 fold enrichment (6-mer frequency, TF over GST control)","1.23 fold enrichment (6-mer frequency, TF over GST control)","1.25 fold enrichment (6-mer frequency, TF over GST control)","1.32 fold enrichment (6-mer frequency, TF over GST control)","1.57 fold enrichment (6-mer frequency, TF over GST control)","1.27 fold enrichment (6-mer frequency, TF over GST control)"
